Laboratory results from PubChem BioAssay.
Active and inactive are the calls of the source.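 How the source made its calls, unless noted: active means efflux inhibition above 0.42, the validation set average plus 4 SD; inconclusive means no clear call, values can overlap the other calls; inactive means the rest.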

System: not listed separately
Assay: cytosolic pH regulators acting via V-ATPase – S. cerevisiae, pHLuorin, HTS validation (AID 504600; in the data active means response above about 15%;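 further: plate controls were DMSO for no effect and reference compound for full effect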)
Conditions: V-ATPase proton transport, at 10 µM, stronger effect = higher value

| Compound | response |
| --- | --- |
| CS(=O)(=O)Oc1ccc2c(c1)O/C(=C\C=C\c1ccccc1)C2=O | -12.2% (inactive) |
| CC(C)NC[C@@H](O)c1ccc(O)c(O)c1 | 11.9% (inactive) |
| CN1CCc2cccc3c2[C@H]1Cc1ccc(O)c(O)c1-3 | 2.95% (inactive) |
| O=C(NCCN1CCOCC1)c1ccc(Cl)cc1 | -22.3% (inactive) |
| O=C(NCCN1CCCCC1)c1c(O)c2ccccc2[nH]c1=O | 3.25% (inactive) |
| COc1ccc(S(=O)(=O)N2CCN(C(=O)COc3ccc4c(C)cc(=O)oc4c3)CC2)cc1 | 0.22% (inactive) |
| COc1ccc2cc(-c3nc4ccccc4n3C)c(=O)oc2c1 | -29.1% (inactive) |
| CCn1c(=N)c(C(=O)NC)cc2c(=O)n3cccc(C)c3nc21 | -34.5% (inactive) |
| Oc1ccc(Cl)cc1Cc1cc(Cl)ccc1O | 0.73% (inactive) |
| COC(=O)c1cc(-c2ccc(OC)c(OC)c2)on1 | -27.6% (inactive) |
| CNc1nc(N(C)C)nc(N(C)C)n1 | 3.55% (inactive) |
| C(=C\c1ccccc1)/CN1CCN(C(c2ccccc2)c2ccccc2)CC1 | 0.39% (inactive) |
| Cc1[nH]c2ccccc2c1C(=O)CN1CCCC1 | -0.48% (inactive) |
| CCOc1ccccc1C(=O)NCCC(=O)O | 1.48% (inactive) |

System: anti-desmoglein-3 scFv antibody binding to human DSG3
Assay: blockers of pathogenic pemphigus antibody–desmoglein-3 binding – biochemical, validation compound set, bead-based, flow cytometry, pilot screen (AID 588368;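 active means binding below the plate cutoff, the plate median minus 3 SD, with a reading above zero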;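 further: signal is the median channel fluorescence of bead-bound GFP antibody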)
Conditions: Protein G beads, DSG3-Fc, scFv-GFP binding, at 10 µM, stronger effect = lower value

| Compound | binding (% of control) |
| --- | --- |
| CS(=O)(=O)Oc1ccc2c(c1)O/C(=C\C=C\c1ccccc1)C2=O | 88.2% (inactive) |
| CC(C)NC[C@@H](O)c1ccc(O)c(O)c1 | 97.3% (inactive) |
| CN1CCc2cccc3c2[C@H]1Cc1ccc(O)c(O)c1-3 | 94.3% (inactive) |
| O=C(NCCN1CCOCC1)c1ccc(Cl)cc1 | 105% (inactive) |
| O=C(NCCN1CCCCC1)c1c(O)c2ccccc2[nH]c1=O | 109% (inactive) |
| COc1ccc(S(=O)(=O)N2CCN(C(=O)COc3ccc4c(C)cc(=O)oc4c3)CC2)cc1 | 103% (inactive) |
| COc1ccc2cc(-c3nc4ccccc4n3C)c(=O)oc2c1 | 95.5% (inactive) |
| CCn1c(=N)c(C(=O)NC)cc2c(=O)n3cccc(C)c3nc21 | 108% (inactive) |
| Oc1ccc(Cl)cc1Cc1cc(Cl)ccc1O | 108% (inactive) |
| COC(=O)c1cc(-c2ccc(OC)c(OC)c2)on1 | 107% (inactive) |
| CNc1nc(N(C)C)nc(N(C)C)n1 | 107% (inactive) |
| C(=C\c1ccccc1)/CN1CCN(C(c2ccccc2)c2ccccc2)CC1 | 120% (inactive) |
| Cc1[nH]c2ccccc2c1C(=O)CN1CCCC1 | 110% (inactive) |
| CCOc1ccccc1C(=O)NCCC(=O)O | 105% (inactive) |

System: not listed separately
Assay: Nile Red efflux blockade in pump-expressing yeast – validation compound set, multiplex, phenotypic, pilot screen (AID 588506);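 further: Nile Red retained in cells so higher fluorescence means more efflux inhibition; 0 = negative control wells and 1 = enniatin B 25 µM full block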
Conditions: S. cerevisiae pump-expressing triplex, Nile Red efflux flow cytometry; at 10 µM; stronger effect = higher value; the pumps come from Candida albicans

| Compound | efflux inhibition (fraction of control) |
| --- | --- |
| CS(=O)(=O)Oc1ccc2c(c1)O/C(=C\C=C\c1ccccc1)C2=O | -0.14 (inactive) |
| CC(C)NC[C@@H](O)c1ccc(O)c(O)c1 | 0 (inactive) |
| CN1CCc2cccc3c2[C@H]1Cc1ccc(O)c(O)c1-3 | 0.08 (inactive) |
| O=C(NCCN1CCOCC1)c1ccc(Cl)cc1 | 1.05 (active) |
| O=C(NCCN1CCCCC1)c1c(O)c2ccccc2[nH]c1=O | 0.49 (active) |
| COc1ccc(S(=O)(=O)N2CCN(C(=O)COc3ccc4c(C)cc(=O)oc4c3)CC2)cc1 | 0.3 (inactive) |
| COc1ccc2cc(-c3nc4ccccc4n3C)c(=O)oc2c1 | -0.2 (inactive) |
| CCn1c(=N)c(C(=O)NC)cc2c(=O)n3cccc(C)c3nc21 | 1.08 (active) |
| Oc1ccc(Cl)cc1Cc1cc(Cl)ccc1O | -0.04 (inactive) |
| COC(=O)c1cc(-c2ccc(OC)c(OC)c2)on1 | 0.61 (active) |
| CNc1nc(N(C)C)nc(N(C)C)n1 | 0.92 (active) |
| C(=C\c1ccccc1)/CN1CCN(C(c2ccccc2)c2ccccc2)CC1 | -0.24 (inactive) |
| Cc1[nH]c2ccccc2c1C(=O)CN1CCCC1 | 0.24 (inactive) |
| CCOc1ccccc1C(=O)NCCC(=O)O | 0.92 (active) |

Target: ATP-binding cassette sub-family B member 6 (Homo sapiens) (UniProt Q9NP58)
Sequence (Q9NP58 whole entry, looked up): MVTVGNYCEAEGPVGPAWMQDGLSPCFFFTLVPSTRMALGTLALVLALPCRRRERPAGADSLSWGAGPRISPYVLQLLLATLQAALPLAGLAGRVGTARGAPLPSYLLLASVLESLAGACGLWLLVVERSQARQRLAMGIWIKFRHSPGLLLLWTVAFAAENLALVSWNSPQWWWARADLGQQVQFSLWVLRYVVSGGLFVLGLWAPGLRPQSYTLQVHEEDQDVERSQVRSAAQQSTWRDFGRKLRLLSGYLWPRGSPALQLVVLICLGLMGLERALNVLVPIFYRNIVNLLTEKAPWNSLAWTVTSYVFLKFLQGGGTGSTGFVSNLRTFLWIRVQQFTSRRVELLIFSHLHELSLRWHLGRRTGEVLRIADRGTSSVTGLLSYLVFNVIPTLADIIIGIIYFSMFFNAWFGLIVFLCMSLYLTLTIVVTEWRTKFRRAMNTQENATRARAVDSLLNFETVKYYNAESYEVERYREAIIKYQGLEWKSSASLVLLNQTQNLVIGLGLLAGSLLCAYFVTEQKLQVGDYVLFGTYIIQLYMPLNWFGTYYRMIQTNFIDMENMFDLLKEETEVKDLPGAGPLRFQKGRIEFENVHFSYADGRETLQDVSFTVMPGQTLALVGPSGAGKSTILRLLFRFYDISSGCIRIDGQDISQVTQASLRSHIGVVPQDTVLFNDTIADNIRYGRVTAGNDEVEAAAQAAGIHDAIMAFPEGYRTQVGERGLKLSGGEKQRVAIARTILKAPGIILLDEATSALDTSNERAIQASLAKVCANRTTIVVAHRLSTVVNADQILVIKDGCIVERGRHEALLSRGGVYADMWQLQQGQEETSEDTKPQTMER
Assay: blockers of ABCB6-driven porphyrin uptake – K562-ABCB6 cells, flow cytometry, validation set, pilot screen (AID 588550;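 active means inhibition above the screen-wide mean plus 3 SD, about 51%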;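 further: 0% = DMSO wells and 100% = benzethonium chloride 70 µM positive control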)
Conditions: K562-ABCB6 porphyrin accumulation, 1 h, at 10 µM, stronger effect = higher value

| Compound | inhibition |
| --- | --- |
| CS(=O)(=O)Oc1ccc2c(c1)O/C(=C\C=C\c1ccccc1)C2=O | -22% (inactive) |
| CC(C)NC[C@@H](O)c1ccc(O)c(O)c1 | 2% (inactive) |
| CN1CCc2cccc3c2[C@H]1Cc1ccc(O)c(O)c1-3 | -1% (inactive) |
| O=C(NCCN1CCOCC1)c1ccc(Cl)cc1 | 14% (inactive) |
| O=C(NCCN1CCCCC1)c1c(O)c2ccccc2[nH]c1=O | -4% (inactive) |
| COc1ccc(S(=O)(=O)N2CCN(C(=O)COc3ccc4c(C)cc(=O)oc4c3)CC2)cc1 | -3% (inactive) |
| COc1ccc2cc(-c3nc4ccccc4n3C)c(=O)oc2c1 | 7% (inactive) |
| CCn1c(=N)c(C(=O)NC)cc2c(=O)n3cccc(C)c3nc21 | 5% (inactive) |
| Oc1ccc(Cl)cc1Cc1cc(Cl)ccc1O | 11% (inactive) |
| COC(=O)c1cc(-c2ccc(OC)c(OC)c2)on1 | 0% (inactive) |
| CNc1nc(N(C)C)nc(N(C)C)n1 | 11% (inactive) |
| C(=C\c1ccccc1)/CN1CCN(C(c2ccccc2)c2ccccc2)CC1 | 16% (inactive) |
| Cc1[nH]c2ccccc2c1C(=O)CN1CCCC1 | 48% (inactive) |
| CCOc1ccccc1C(=O)NCCC(=O)O | 13% (inactive) |
